These results are taken from PubChem BioAssay (NCATS).

In assay [1] the target is Cytochrome P450 3A4 (Homo sapiens) (UniProt P08684). The assay is described as follows: qHTS Assay for Inhibitors and Substrates of Cytochrome P450 3A4 (AID 884). Also: potency is read from the fitted curve at half-maximal effect; nearly all actives have a fitted effect of over 50% in size. In outline:
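20 nM human CYP3A4 with 25 uM Luciferin-PPXE (at KM) in 200 mM KPO4, preincubated 10 min with compound; NADPH regeneration started a 60 min RT reaction. Luciferin detected by luminescence, normalized to 57 uM ketoconazole as full inhibition.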
For orientation: Quantitative high-throughput screening tests each substance at several concentrations.

For assay [2] the target is unchanged. Put plainly: qHTS Assay for Activators of Cytochrome P450 3A4 (AID 885). Also: nearly all actives have a fitted effect of over 65% in size. The essentials: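 20nM CYP3A4 + 25uM Luciferin-PPXE (=KM), 200mM KPO4; cpd 10 min RT; NADPH regen, 60 min RT; stop w/ detection buffer, 20 min; luminescence. Normalized to 57 uM ketoconazole.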

The structures appear in SMILES notation. Values without a mark were called inactive. Results filed as inconclusive are left out. Activity calls are given as the source filed them. Calls follow the shape of the dose curve; as a rule, active = well fitted curve in the direction sought with a large enough effect; inconclusive = small, poorly fitted or top-dose-only effect, or another doubt; inactive = no such curve, though single readings can be large; an effect the other way counts as inactive or inconclusive.

Cytochrome P450 3A4 (Homo sapiens), sequence (P08684 whole entry, looked up): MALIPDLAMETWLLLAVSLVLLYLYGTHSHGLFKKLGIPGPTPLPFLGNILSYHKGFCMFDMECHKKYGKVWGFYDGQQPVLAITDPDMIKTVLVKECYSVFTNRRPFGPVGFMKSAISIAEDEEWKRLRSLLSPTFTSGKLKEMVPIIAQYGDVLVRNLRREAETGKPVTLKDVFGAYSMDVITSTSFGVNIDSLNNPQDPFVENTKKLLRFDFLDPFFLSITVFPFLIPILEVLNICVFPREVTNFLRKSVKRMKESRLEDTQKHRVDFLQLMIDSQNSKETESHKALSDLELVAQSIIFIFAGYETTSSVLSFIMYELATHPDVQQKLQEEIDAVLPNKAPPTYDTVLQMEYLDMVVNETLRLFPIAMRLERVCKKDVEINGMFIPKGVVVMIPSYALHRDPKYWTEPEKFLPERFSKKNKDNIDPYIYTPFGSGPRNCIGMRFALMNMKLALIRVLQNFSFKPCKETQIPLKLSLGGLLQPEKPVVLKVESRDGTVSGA

With `CN1C[C@@H]2C(c3ccc(Cl)nc3)C3(c4ccccc4)CC2(C3)[C@H]1c1ccccc1` (some centres undefined), in assay [1], the Potency is 12.6 µM (active). Also, the Potency result in assay [2] was “inactive”.
Take `COC(=O)C/C=C\[C@@H](C)[C@@H](/C=N\O[C@@H](C)CN1CCCCc2nc(C)c(C)cc21)NS(=O)(=O)c1ccc(C)cc1`: the Potency in assay [1] was 3.98 µM (active). The activity change, positive = activation in assay [2] is -78.5% [at 11.4 µM].
Turning to `Cc1ccc(S(=O)(=O)N[C@H]2COC(=O)CC=C[C@@H](C)[C@H]3C=C[C@H](O)[C@@H](COC(=O)CC=C[C@H]2C)O3)cc1`, the Potency in assay [1] is 3.16 µM (active). Moreover, the activity change, positive = activation in assay [2] was -86.3% [at 11.4 µM].
As for `C[C@@H](c1ccccc1)N1C(=O)[C@H]2[C@H]3[C@H](O)[C@H](O)C/C(=N/OC[C@@H](O)COCc4ccco4)[C@H]3CC[C@@H]2C1=O`, in assay [1], the Potency was 3.98 µM (active). Also, in assay [2], the activity change, positive = activation was -66.6% [at 11.4 µM].
Turning to `CCC1=C(OC(=O)N(CC)CC)N2C(=O)OC(=NCC(=O)OC)[C@]2(C)[C@H]2C1=CC[C@H]1C(=O)NC(=O)[C@H]12`, the Potency in assay [1] is 12.6 µM (active). Also, the Potency result in assay [2] is “inactive”.
In the case of `C#CCCCO/N=C1/C[C@@H](O)[C@@H](O)[C@@H]2[C@H]3C(=O)N(c4ccc(F)cc4F)C(=O)[C@@H]3CC[C@H]12`, in assay [1], the Potency was 3.98 µM (active). Further, in assay [2], the activity change, positive = activation was -60.2% [at 11.4 µM].
For the compound `Cc1cc2c(nc1C)CCCCN2C[C@H](C)O/N=C\[C@@H](C)[C@H](OCc1ccccc1)C(C)C`, the Potency in assay [1] was 3.98 µM (active). In addition, the activity change, positive = activation in assay [2] was -76.1% [at 11.4 µM].
With `CCC1=C(OC(=O)N(CC)CC)N2C(=O)OC(=NCCc3c[nH]c4ccccc34)[C@]2(Cc2ccccc2)[C@H]2C1=CC[C@H]1C(=O)N(C)C(=O)[C@H]12`, the Potency in assay [1] is 1.26 µM (active). For the same compound, the Potency entry in assay [2] was “inactive”.
With `COc1cccc([C@@H]2Oc3ccc(OC)cc3C(=O)[C@H]2O)c1`, the Potency in assay [1] is 3.98 µM (active). The activity change, positive = activation in assay [2] is -83.3% [at 11.4 µM].
In the case of `COC(=O)c1ccc(C23CC4(C2)[C@H](CN(Cc2cccnc2)[C@@H]4c2ccccc2)C3c2ccc(C(F)(F)F)cc2)cc1` (some centres undefined), the Potency in assay [1] is 5.01 µM (active). In assay [2], the Potency entry is “inactive”.
As for `COC(=O)C/C=C\[C@@H](C)[C@@H](/C=N\OC[C@@H](O)[C@H]1O[C@H]2OC(C)(C)O[C@H]2[C@@H]1O)NS(=O)(=O)c1ccc(C)cc1`, the Potency in assay [1] was 3.98 µM (active). For the same compound, the activity change, positive = activation in assay [2] was -61% [at 11.4 µM].
In the case of `CCC1=C2CC[C@H]3C(=O)N(CC)C(=O)[C@H]3[C@H]2[C@@]2(Cc3ccccc3)C(=NCCOC)OC(=O)N2C1=O`, the Potency in assay [1] is 10 µM (active). For the same compound, in assay [2], the Potency entry was “inactive”.
Turning to `C/C(CCC(=O)OC[C@@H]1O[C@H](C#Cc2ccccc2)C=C[C@@H]1Oc1ccc(C)cc1)=N/O[C@@H](C)CN1CCCCc2nc(C)c(C)cc21`, the Potency in assay [1] is 3.16 µM (active). Moreover, in assay [2], the activity change, positive = activation was -94.6% [at 11.4 µM].
With `COC(=O)c1ccc(C(NC(=O)OCc2ccccc2)/C(I)=C/[C@@H](C)C(=O)NCc2ccc(C)o2)cc1` (some centres undefined), the Potency in assay [1] was 10 µM (active). Further, the Potency entry in assay [2] was “inactive”.
Turning to `O=C1[C@H]2[C@H]3[C@H](O)[C@H](O)C/C(=N/OC[C@@H](O)COCc4ccco4)[C@@H]3CC[C@@H]2C(=O)N1Cc1ccccc1`, in assay [1], the Potency is 3.16 µM (active). Moreover, the activity change, positive = activation in assay [2] was -71.1% [at 11.4 µM].
Consider `CCc1cc2c(nc1CC)CCN(CC/C(C)=N/O[C@@H](C)c1cc(-c3c(C)cc(C)cc3C)no1)C2`, for which, in assay [1], the Potency is 3.98 µM (active). Besides, in assay [2], the activity change, positive = activation is -69% [at 11.4 µM].
Consider `CCC1=C(OC(=O)N(CC)CC)N2C(=O)OC(=NCC3CC3)[C@]2(Cc2ccccc2)[C@H]2C1=CC[C@H]1C(=O)N(C)C(=O)[C@H]12`, for which the Potency in assay [1] was 3.98 µM (active). The Potency entry in assay [2] is “inactive”.
With `CN1C[C@@H]2C(c3ccccc3)C3(c4cccnc4)CC2(C3)[C@H]1c1ccccc1` (some centres undefined), the Potency in assay [1] is 2.51 µM (active). Moreover, in assay [2], the Potency entry is “inactive”.
As to `COC(=O)c1ccc(C23CC4(C2)[C@H](CN(CC2CCCCC2)[C@@H]4c2ccccc2)C3c2ccccc2)cc1` (some centres undefined), in assay [1], the Potency is 25.1 µM (active). Further, the Potency result in assay [2] was “inactive”.
With `FC(F)(F)c1ccc(C2[C@H]3CN(CC4CCCCC4)[C@H](c4ccccc4)C34CC2(c2cccnc2)C4)cc1` (some centres undefined), the Potency in assay [1] is 15.8 µM (active). The Potency result in assay [2] was “inactive”.
The like results for `CCC1=C2CC[C@H]3C(=O)N(c4ccccc4)C(=O)[C@H]3[C@H]2[C@@]2(C)C(=NCC(=O)OC)OC(=O)N2C1=O` were, in that order, 15.8 µM (active) and “inactive”.
The like results for `CCC1=C(OC(=O)N(CC)CC)N2C(=O)OC(=NCc3ccccc3)[C@]2(C)[C@H]2C1=CC[C@H]1C(=O)N(CC(=O)OC)C(=O)[C@H]12` were, in that order, 5.01 µM (active) and “inactive”.
